The source of these data is PubChem BioAssay.

The source made the active and inactive calls.
Also: test concentration not given here.

One test can be described thus: fission yeast growth modulation, primary screen, strain 972, OD600, 24 h, no modulator (AID 1090).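 Also: basal condition with compound alone and no growth modifier present.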 The conditions noted are these: S. pombe 972 growth, higher = more signal, called active from +8 up or from −8 down.
For `CC(C)OC(=O)C=C1C[C@@H](c2cccc(Cl)c2)O[C@@H](c2cccc(Cl)c2)O1`, the z-score is -5.58 (inactive). As for `COC(=O)[C@@]1(Cc2ccc(F)cc2)[C@H]2c3cc(C(=O)N(C)C)n(Cc4cc(C)n(C)n4)c3C[C@H]2CN1C(=O)c1ccccc1`, the z-score is 0.456 (inactive). On the same count and under the same terms, for `[N-]=[N+]=NCc1ccccc1C[C@@]1(C(=O)NCC(O)CO)N=C(c2ccc(OCCCO)cc2)O[C@@H]1c1ccccc1` (stereo not given in full) the value was -0.272 (inactive); for `COC(=O)[C@@]1(Cc2ccc(OC)cc2)[C@H]2c3cc(C(=O)N4CCCC4)n(CCc4ccc(O)c(O)c4)c3C[C@H]2CN1C(=O)c1ccccc1`, 0.208 (inactive); for `CC(c1ccccc1)C(O)C1C=CC2C(=O)N(c3ccccc3)C(=O)C2N1Nc1ccccc1` (stereo not given), 1.23 (inactive). Still for that read-out and setting: under `O=C1OCCC/C=C\[C@H]2OC34C=CCN(c5ccc6ccccc6c5)C(=O)[C@H]3N(CCCCCO)C(=O)[C@@H]4C12` (stereo not given in full) stands -1.52 (inactive); under `C#CCN1[C@@H](Cc2ccc(O)cc2)C(=O)O[C@H](Cc2ccccc2)[C@@H]1/C=C/C1CC1`, -4.95 (inactive).

As to `COCCCNC(=O)[C@@H]1c2ccccc2C(=O)N(Cc2ccccc2)[C@H]1c1ccc(CO)cc1`, the z-score is -0.0108 (inactive). On the same count and under the same terms, for `COc1cc2c(cc1O)C(c1cccs1)N(Cc1ccc([N+](=O)[O-])o1)CC2` (stereo not given) the value was -4.47 (inactive). Same read-out and setting: under `C=C(CCCC)/C(=C/C[C@@H](OC(C)=O)c1ccccc1OCCO)c1cc(C(=O)OC)ccc1OC` stands 0.404 (inactive).

The nature of the next test: S. cerevisiae growth modulation with rapamycin, primary screen, strain BY4716, OD600, 96 h (AID 1091). Particulars: higher = more signal, called active from +8 up or from −8 down.
Turning to `OB1C=CCC(CCc2ccccc2)O1` (stereo not given), the z-score is -0.762 (inactive). On to `CCCCCCc1nc(-c2ccc(-c3ccc(Cl)c(Cl)c3)o2)c(C)c2c1[Si](C(C)C)(C(C)C)OC2`, for which the z-score was 0.0962 (inactive). Take `O=C1NC(=O)C2C1C=CC(C(O)C=Cc1ccc([N+](=O)[O-])cc1)N2Nc1ccc(Cl)cc1Cl` (stereo not given): the z-score is -0.103 (inactive).

On to `Cc1ccc(S(=O)(=O)N2C[C@@H](C(=O)O)[C@H](Sc3ccccc3)C[C@H]2c2ccccc2)cc1`, for which the z-score was -0.727 (inactive). For the compound `COC(=O)[C@@]1(Cc2ccccc2)[C@H]2c3cc(C(=O)N(C)C)n(CCc4c[nH]c5ccc(O)cc45)c3C[C@H]2CN1C(=O)c1ccccc1`, the z-score is 0.405 (inactive). In the case of `C=CC[C@]1(C(N)=O)COC(c2ccc(OCCCO)cc2)=N1`, the z-score is -1.09 (inactive).

Turning to `O=C(CS)NCCCCCNC(=O)[C@@H]1C[C@@H]2C(=O)NCC(=O)N2[C@@H]1c1ccc(O)cc1`, the z-score was 0.494 (inactive). The same measure, in the same setting: under `COc1cc(OC)c(C(O)C2C=CC3C(=O)NC(=O)C3N2Nc2ccccn2)cc1Br` (stereo not given) stands 0.204 (inactive); under `NC(=O)[C@@]1(Cc2ccccc2)N=C(c2ccc(OCCCO)cc2)O[C@H]1c1ccccc1`, -0.0393 (inactive). Regarding `C=CCN1C(=O)[C@]2(O[C@H](CCO)[C@@H]([Si](C)(C)c3ccc(OC)cc3)[C@@H]2C)c2cc(N(C=O)c3ccccc3)ccc21`, the z-score is 36.9 (active).

On to `O=C(CS)NCCCCCNC(=O)[C@H]1C[C@H]2C(=O)NCC(=O)N2[C@H]1c1cccc(OCCO)c1`, for which the z-score is -0.336 (inactive). The same measure, in the same setting: for `CC(c1ccccc1)C(O)C1C=CC2C(=O)N(C)C(=O)C2N1NC(=O)OC(C)(C)C` (stereo not given) the value was 0.299 (inactive).

Regarding `CO[C@H]1O[C@H](CO)[C@@H](OC(=O)Nc2ccccc2)[C@@H]2OC(=O)[C@@H](Cc3ccc4ccccc4c3)C/C=C/C[C@H](Cc3ccc4ccccc4c3)C(=O)O[C@@H]12`, the z-score was 1.55 (inactive). Consider `CCCC[C@@H]1C[C@H]1[C@@H](NC(=O)c1cccnc1)c1ccc(Cl)cc1`, for which the z-score was 0.887 (inactive). In the case of `[N-]=[N+]=NCc1ccccc1[C@@H]1OC(c2ccc(OCCCO)cc2)=N[C@]1(CCS(=O)(=O)c1ccccc1)C(N)=O`, the z-score is -0.325 (inactive). Same read-out and setting: under `COc1ccc(CCNC(=O)[C@@]2(c3ccc([N+](=O)[O-])cc3)CC(=O)N(CC34CC5CC(CC(C5)C3)C4)[C@@H]2c2ccc(CO)cc2I)cc1` stands 6.17 (inactive); under `COC(=O)[C@H](Cc1ccccc1)N[C@H](/C=C/C1CC1)[C@@H](O)Cc1ccccc1`, -0.751 (inactive); under `COc1ccc(C(O)C2C=CC3C(=O)N(C)C(=O)C3N2N(c2ccccc2)c2ccccc2)c2ccccc12` (stereo not given), 0.375 (inactive). On the same count and under the same terms, for `CC(C)(C)OC(=O)CC[C@]1(C(N)=O)N=C(c2ccc(OCCCO)cc2)O[C@H]1c1ccccc1` the value was 0.793 (inactive); for `COC(=O)[C@@]1(Cc2ccccc2)[C@H]2c3cc(C(=O)N(C)C)n(Cc4ccc(OC)c(OC)c4)c3C[C@H]2CN1C(=O)c1ccccc1`, 0.534 (inactive).
